Measured values taken from the supplement of paper PMC9399229.
Where a name gives a salt, the structure may show the parent alone. In all, about 1,900 compounds were measured (“relative cell viability (CellTiter-Glo), compound plus cabozantinib, relative to the cabozantinib arm (arm median 1.05; reference not stated)”: median about 1.1, lowest 2% from about 0.15 on). The sample holds the lowest values, similar compounds and a random draw of the others, so the mix is not that of the screen.

system: Hep3B; test: relative cell viability (CellTiter-Glo), compound plus cabozantinib, relative to the cabozantinib arm (arm median 1.05; reference not stated) (fraction); higher = more viable cells (less growth inhibition); details: cabozantinib 2 µM; 4 days

**Q.** `O=C(O)CC1CC(c2ccccc2)=NO1` (configuration not stated) was tested. Which relative cell viability did it give?
**A.** The relative cell viability was 1.1.

**Q.** For `CC(C(O)c1ccc(O)cc1)N1CCC(Cc2ccccc2)CC1` (configuration not stated) [Ifenprodil Tartrate], which relative cell viability is on record?
**A.** The relative cell viability was 1.13.

**Q.** For `CS(=O)(=O)CCNCc1ccc(-c2ccc3ncnc(Nc4ccc(OCc5cccc(F)c5)c(Cl)c4)c3c2)o1`, which relative cell viability is on record?
**A.** Its relative cell viability is 1.03.

**Q.** For `CS(=O)(=O)CCNCc1ccc(-c2ccc3ncnc(Nc4ccc(OCc5cccc(F)c5)c(Cl)c4)c3c2)o1` [Lapatinib], which relative cell viability is on record?
**A.** Its relative cell viability is 0.971.

**Q.** Which relative cell viability does the source give for `COC(=O)c1ccc2c(c1)NC(=O)/C2=C(\Nc1ccc(N(C)C(=O)CN2CCN(C)CC2)cc1)c1ccccc1` [Nintedanib (BIBF 1120)] here?
**A.** Its relative cell viability is 0.806.

**Q.** `CN(C)Cc1cccc(N/C(=C2\C(=O)Nc3cc(C(N)=O)ccc32)c2ccccc2)c1` was tested. Which relative cell viability did it give?
**A.** Its relative cell viability is 0.924.

**Q.** For `CCS(=O)(=O)Nc1ccc2c(c1)/C(=C(/Nc1ccc(CN3CCCCC3)cc1)c1ccccc1)C(=O)N2` [Hesperadin], which relative cell viability is on record?
**A.** Its relative cell viability is 0.123.

**Q.** `O=C1NCC2(CCN(CCc3ccccc3)CC2)O1` [Fenspiride HCl] was tested. Which relative cell viability did it give?
**A.** Its relative cell viability is 1.16.

**Q.** `CC(=O)Nc1ccc(C(=O)Nc2ccccc2N)cc1` [CI994 (Tacedinaline)] was tested. Which relative cell viability did it give?
**A.** Its relative cell viability is 1.14.

**Q.** Which relative cell viability does the source give for `CCCCN(Cc1ccc(C(=O)NO)cc1)C(=O)Nc1ccccc1` [Nexturastat A] here?
**A.** Its relative cell viability is 0.953.

**Q.** With `CC(C)[C@H](C(=O)Nc1ccc(C(=O)NO)cc1)c1ccccc1` as the compound, how does the relative cell viability read?
**A.** The relative cell viability was 0.142.

**Q.** Which relative cell viability does the source give for `CC(C(=O)O)c1ccc2c(c1)Cc1cccnc1O2` (configuration not stated) [Pranoprofen] here?
**A.** Its relative cell viability is 1.

**Q.** For `COc1cc(N2CCC(N)CC2)ccc1Nc1ncc(Cl)c(-c2c[nH]c3ccccc23)n1`, which relative cell viability is on record?
**A.** The relative cell viability was 0.119.

**Q.** With `CCOc1cc(N2CCC(O)CC2)ccc1Nc1ncc2c(n1)N(C)c1ccccc1C(=O)N2C` as the compound, how does the relative cell viability read?
**A.** The relative cell viability was 1.09.

**Q.** With `CNC(=O)c1ccccc1Nc1nc(Nc2ccc(N3CCOCC3)cc2OC)ncc1Cl` as the compound, how does the relative cell viability read?
**A.** The relative cell viability was 0.155.

**Q.** `CC/C(=C(/CC)c1ccc(O)cc1)c1ccc(O)cc1` [Diethylstilbestrol] was tested. Which relative cell viability did it give?
**A.** The relative cell viability was 1.21.

**Q.** For `CCCCNc1ncc(C(=O)NCc2ccc(-n3ccnc3)cc2)c(NC2CCC(O)CC2)n1` (configuration not stated), which relative cell viability is on record?
**A.** Its relative cell viability is 0.996.

**Q.** `Cc1cc(C#N)cc(C)c1Oc1nc(Nc2ccc(C#N)cc2)nc(N)c1Br` [Etravirine (TMC125)] was tested. Which relative cell viability did it give?
**A.** Its relative cell viability is 1.23.

**Q.** For `c1cc(-c2cnn3cc(-c4ccc(N5CCNCC5)cc4)cnc23)c2cccnc2c1`, which relative cell viability is on record?
**A.** Its relative cell viability is 0.148.

**Q.** `COc1cc(-c2cc(-c3ccc(N4CCNCC4)cc3)cnc2C)cc(OC)c1OC` was tested. Which relative cell viability did it give?
**A.** The relative cell viability was 1.01.

**Q.** `COc1ccc(-c2cnc3c(-c4cccc5ncccc45)cnn3c2)cc1` was tested. Which relative cell viability did it give?
**A.** Its relative cell viability is 1.08.

**Q.** With `CS(=O)(=O)N1CCc2c(-c3cnc(N)nc3)nc(N3CCOCC3)nc21` as the compound, how does the relative cell viability read?
**A.** The relative cell viability was 0.228.

**Q.** With `CNC(=O)c1ccccc1Nc1cc(Nc2ccc(N3CCOCC3)cc2OC)ncc1C(F)(F)F` as the compound, how does the relative cell viability read?
**A.** The relative cell viability was 1.05.

**Q.** With `CCCCCCCCCCCC[N+](C)(C)CCOc1ccccc1` [Domiphen Bromide] as the compound, how does the relative cell viability read?
**A.** Its relative cell viability is 1.02.

**Q.** With `Cc1[nH]c2ccccc2c1CCNCc1ccc(/C=C/C(=O)NO)cc1` [Panobinostat (LBH589)] as the compound, how does the relative cell viability read?
**A.** Its relative cell viability is 0.108.

**Q.** How did the relative cell viability turn out when `Cc1[nH]c2ccccc2c1CCNC(=O)c1cccs1` was run?
**A.** Its relative cell viability is 1.18.

**Q.** For `Cc1ccc([N+](=O)[O-])cc1S(=O)(=O)N(C)/N=C/c1cnc2ccc(Br)cn12`, which relative cell viability is on record?
**A.** The relative cell viability was 0.113.

**Q.** With `CCN(CC)C(=S)SSC(=S)N(CC)CC` [Disulfiram] as the compound, how does the relative cell viability read?
**A.** Its relative cell viability is 0.0898.

**Q.** `Oc1ncnc2[nH]ncc12` [Allopurinol] was tested. Which relative cell viability did it give?
**A.** Its relative cell viability is 0.992.

**Q.** Which relative cell viability does the source give for `CC(C)[C@H]1CC[C@H](C(=O)N[C@H](Cc2ccccc2)C(=O)O)CC1` [Nateglinide] here?
**A.** Its relative cell viability is 1.13.

**Q.** How did the relative cell viability turn out when `CC(C)(C)c1nc(-c2cccc(NS(=O)(=O)c3c(F)cccc3F)c2F)c(-c2ccnc(N)n2)s1` was run?
**A.** Its relative cell viability is 0.993.

**Q.** With `CC(C)N(CCCNC(=O)Nc1ccc(C(C)(C)C)cc1)C[C@H]1O[C@@H](n2ccc3c(N)ncnc32)[C@H](O)[C@@H]1O` as the compound, how does the relative cell viability read?
**A.** The relative cell viability was 1.07.

**Q.** With `O=C1c2c(O)cc(O)cc2O[C@H](c2cc(O)c(O)c(O)c2)[C@H]1O` [Dihydromyricetin] as the compound, how does the relative cell viability read?
**A.** The relative cell viability was 0.985.

**Q.** How did the relative cell viability turn out when `CC(C)[C@H](O)C(=O)N[C@@H](C)C(=O)N[C@@H]1C(=O)N(C)CCc2ccccc21` was run?
**A.** The relative cell viability was 1.01.

**Q.** `CCN(c1cc(-c2ccc(CN3CCOCC3)cc2)cc(C(=O)NCc2c(C)cc(C)[nH]c2=O)c1C)C1CCOCC1` was tested. Which relative cell viability did it give?
**A.** The relative cell viability was 0.911.

**Q.** How did the relative cell viability turn out when `CN1CCN(CCCNc2ncc(Cl)c(-c3cc4c(C(=O)NC5CC5)cccc4s3)n2)CC1` was run?
**A.** The relative cell viability was 1.1.

**Q.** Which relative cell viability does the source give for `CCNC(=O)CCC/C=C\C[C@@H]1[C@@H](/C=C/[C@@H](O)CCc2ccccc2)[C@H](O)C[C@@H]1O` [Bimatoprost] here?
**A.** Its relative cell viability is 1.16.

**Q.** For `C[C@H]1CO[C@@H]2Cn3cc(C(=O)NCc4ccc(F)cc4F)c(=O)c(O)c3C(=O)N12`, which relative cell viability is on record?
**A.** Its relative cell viability is 1.1.

**Q.** Which relative cell viability does the source give for `Cc1noc(NS(=O)(=O)c2ccc(N)cc2)c1C` [Sulfisoxazole] here?
**A.** Its relative cell viability is 1.01.

**Q.** Which relative cell viability does the source give for `CCOc1nc2cccc(C(=O)OCc3oc(=O)oc3C)c2n1Cc1ccc(-c2ccccc2-c2noc(=O)[nH]2)cc1` [Azilsartan Medoxomil] here?
**A.** Its relative cell viability is 1.22.

**Q.** Which relative cell viability does the source give for `O=C(Nc1ncc(SCCN2CCCC2)s1)[C@]1(c2ccc(S(=O)(=O)C3CC3)cc2)C[C@H]1C1CCCCC1` here?
**A.** Its relative cell viability is 0.963.

**Q.** For `CCOc1cc(C(=O)N2CCC(N3CCN(C)CC3)CC2)ccc1Nc1ncc2c(n1)N(C1CCCC1)c1ccccc1C(=O)N2C`, which relative cell viability is on record?
**A.** Its relative cell viability is 0.703.

**Q.** `CC(C=CC1(O)C(C)=CC(=O)CC1(C)C)=CC(=O)O` (configuration not stated) [Abscisic Acid (Dormin)] was tested. Which relative cell viability did it give?
**A.** The relative cell viability was 1.08.

**Q.** With `O=c1c2ccccc2oc2ccccc12` [Xanthone] as the compound, how does the relative cell viability read?
**A.** Its relative cell viability is 1.08.

**Q.** For `Cc1cc(F)c(Nc2ncnc3cc(OCc4ccccc4)ccc23)cc1O`, which relative cell viability is on record?
**A.** The relative cell viability was 1.05.

**Q.** For `O=NO` [Sodium Nitrite], which relative cell viability is on record?
**A.** Its relative cell viability is 1.09.

**Q.** `CCc1c(C(=O)NCCc2ccc(N3CCCCC3)cc2)[nH]c2ccc(Cl)cc12` was tested. Which relative cell viability did it give?
**A.** Its relative cell viability is 0.997.

**Q.** `CC(C)(C#N)c1cc(Cn2cncn2)cc(C(C)(C)C#N)c1` [Anastrozole] was tested. Which relative cell viability did it give?
**A.** Its relative cell viability is 1.1.

**Q.** Which relative cell viability does the source give for `C/C(O)=C(\C#N)C(=O)Nc1ccc(C(F)(F)F)cc1` [Teriflunomide] here?
**A.** The relative cell viability was 0.922.

**Q.** For `CC[C@H](c1ccc(O)cc1)[C@@H](CC)c1ccc(O)cc1` [Hexestrol], which relative cell viability is on record?
**A.** Its relative cell viability is 1.19.

**Q.** How did the relative cell viability turn out when `CC(C(=O)O)c1ccc2c(c1)CC(=O)c1ccccc1S2` (configuration not stated) [Zaltoprofen] was run?
**A.** Its relative cell viability is 1.17.

**Q.** With `CSc1cccc(Nc2ncc3cc(-c4c(Cl)cccc4Cl)c(=O)n(C)c3n2)c1` as the compound, how does the relative cell viability read?
**A.** The relative cell viability was 0.748.

**Q.** `OCC(CO)N[C@H]1C[C@](O)(CO)[C@@H](O)[C@H](O)[C@H]1O` [Voglibose] was tested. Which relative cell viability did it give?
**A.** The relative cell viability was 1.28.

**Q.** For `Nc1nc(O)c2ncn(CCC(CO)CO)c2n1` [Penciclovir], which relative cell viability is on record?
**A.** The relative cell viability was 1.08.

**Q.** Which relative cell viability does the source give for `CC(ONC(=O)c1cc(C(F)(F)F)cc(C(F)(F)F)c1)C(=O)Nc1ccc(Cl)cc1` (configuration not stated) here?
**A.** The relative cell viability was 1.15.

**Q.** `O=C(Nc1ccccc1)c1ccccc1O` [Salicylanilide] was tested. Which relative cell viability did it give?
**A.** The relative cell viability was 1.1.

**Q.** For `O=C(Nc1cc(C(F)(F)F)cc(C(F)(F)F)c1)c1cc(Cl)ccc1O`, which relative cell viability is on record?
**A.** Its relative cell viability is 0.122.
